Source: PubChem BioAssay (National Center for Advancing Translational Sciences (NCATS))
Pf Dd2 inh: Plasmodium falciparum Dd2 growth inhibition; P. falciparum Dd2 growth, SYBR Green, 72 h; Potency, µM (top dose mostly 28.9 µM), for inactives: at the top dose activity, negative = inhibition, hits mostly inhibitors; 120,000 compounds, 4.3% hits; AID 1347417; active = well fitted inhibition curve with a large enough effect;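 note: plate controls were DMSO vehicle for no effect and reference drug for full effect; nearly all actives have a fitted effect of over 65% in size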
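Infected erythrocytes (Dd2, 0.3% parasitemia, 2.5% hematocrit final) are added to compound in RPMI-1640/Albumax II medium, grown 72 h at 37C in low oxygen, then lysed with saponin/Triton-X containing SYBR Green and read by fluorescence.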
* marks the source's active call; other numbers are inactive results; i = inactive; [ ] = dose if it differs, or a comment. The entries come from a sample that favours hits as a whole. Potency is the fitted concentration of half-maximal effect.

SMILES	Pf Dd2 inh
Cn1c(CO[C@H]2CN(Cc3ccncc3F)C[C@H]2F)nc2ccccc21	18%[44.1 µM]
Cc1ccc(CN2CCc3nc(Nc4ccc5c(c4)OCCO5)ncc3C2)cc1	9%
COc1ccc(C(=O)NCCn2cc(SCC(=O)Nc3ccc(C)cc3)c3ccccc32)cc1	-28%
COc1ccc(CCNC(=O)c2cc3c(N4CCCC4)nc(C)cn3n2)cc1OC	i
CCN(CC)c1cc(C)c2cc(NC(=O)c3cccc(OC)c3OC)ccc2n1	-27%
CC(=O)N1CCC(C(=O)N[C@H](Cc2ccccn2)C2CC(O)C2)CC1 (some centres not stated)	-13%
CCOc1ccccc1N1CCN(C(=O)c2ccc3c(c2)N(C)C2CCCCN2C3=O)CC1 (configuration not stated)	5µM*
CCc1ccc(NC(=O)Cn2c(=O)c(CNc3ccccc3)cc3cc(OC)c(OC)cc32)cc1	i
COc1ccc(C(=O)N2CCCCCCNC(=O)[C@@H]3C[C@@H](c4nc(C(C)C)no4)C[C@@H]32)c(OC)n1	i
Cc1nc(N2CCCC2)ncc1C(=O)Nc1ccc(OC(F)(F)F)cc1	i
CCOCc1nc(C2CCCN(C(=O)c3ccccn3)C2)no1 (configuration not stated)	57%
Nc1cc(N2CCN(C(=O)C3CCOCC3)CC(O)C2)ncn1 (configuration not stated)	-12%
COc1ccc(-c2ccc(CN)cc2)cc1	-12%[44.1 µM]
COc1ccc(-c2cnc([C@@H]3COCCN3Cc3ccccc3)[nH]2)cc1	10µM*
CC(=O)Nc1ccc(CN2CCOC[C@H]2c2ncc(-c3cccc(Cl)c3)[nH]2)cc1	-7%[44.1 µM]
COc1ccc(C(=O)N2CCN(C(=O)c3nnn4c3COC(c3ccc(F)cc3)C4)CC2)cc1 (configuration not stated)	0%
COC[C@H]1CCCN1[C@@H]1[C@H](O)[C@H](CO)O[C@@H]1CN(Cc1cccc(Cl)c1)Cc1cccc(Cl)c1	0.71µM*
COc1ccc(-c2cc(-c3c(C)noc3C)c3cncn3c2)cc1	5µM*
CC(C)N(Cc1ccccc1)C(=O)C1CCCN(c2ncnc3onc(-c4ccc(F)cc4)c23)C1 (configuration not stated)	8.9µM*
COc1ccc(-c2nc(C(C)C)nc3c2CCN(C(=O)C2CC2)CC3)cc1	i
Cc1c[nH]c(C(=O)N2CCCC(CCc3cccc(C(F)(F)F)c3)C2)c1 (configuration not stated)	-22%
Cc1ccc(-c2cc3c(=O)n(CCNC(=O)c4ccccc4F)ccn3n2)cc1C	i
Cc1cnc(C(=O)NC2C[C@H]3CC[C@@H](C2)N3C(=O)c2cccc(F)c2)cn1 (some centres not stated)	-20%
COc1ccc(C2(C(=O)N3CCCC(Cc4nc(C5CCOCC5)no4)C3)CC2)cc1 (configuration not stated)	8%
COc1ccccc1-c1ccc2ncc(Nc3ccc(C(N)=O)cc3)n2n1	i
SMILES	Pf Dd2 inh
CO[C@H]1C(=O)N(C(C)C)[C@H]1C1CCN(Cc2cccc(F)c2)CC1	-25%
Cc1ccc(NC(=O)CCNc2c(C)nc3cnccn23)c(F)c1	i
COc1ccccc1N1CCN([C@H]2[C@@H]3OC[C@@H](O3)[C@@H](NCc3ccco3)[C@@H]2O)CC1	i
Cc1ccc(C(=O)NC[C@H]2O[C@@H](CC(=O)N3CCc4ccccc43)[C@H](O)[C@@H]2O)cc1	i
O=C(NCc1cccc(C(F)(F)F)c1)c1cccc2c1CCN2C(=O)C1CC1	i
COc1ccc(-c2cnc([C@@H]3COCCN3Cc3ccncc3)[nH]2)cc1	i
CC(=O)Nc1ccc(NC(=O)Cn2ccn3nc(-c4ccc(F)cc4)c(CO)c3c2=O)cc1	11%
O=C(O)CCNc1c(-c2ccc(F)cc2)nc2cnccn12	-7%
O=C(N[C@@H]1CN(Cc2cccc(F)c2)C[C@H]1CO)c1ccccc1	i
c1ccc(CC2=NOC3(CCN(C4CCCCC4)CC3)C2)cc1	10µM*
Cc1cccc(NC(=O)C2CCCN(S(=O)(=O)c3cccc4nonc34)C2)c1 (configuration not stated)	42%
CN(C)C(=O)c1ccc(OC2CCN(C(=O)c3ccc(Br)cc3)CC2)nc1	-28%
Cc1cc(CN(C)c2cc(C3CC(N)C3)nc(N)n2)no1 (configuration not stated)	-5%
CCn1cc(CNC(=O)c2ccc(OC3CCN(S(=O)(=O)N(C)C)CC3)cc2)cn1	-25%
COc1ccc(Cl)cc1C(=O)Nc1ccc(-c2nnc3n2CCCCC3)cc1	4%
Cc1nc(C2CC(O)C2)cc(N2CCC(OCc3cccnc3)CC2)n1 (configuration not stated)	-24%
C[C@@H]1CN(Cc2nc(C(N)=O)no2)CC[C@@]1(O)C1CCOCC1	-5%
CN1C(=O)CS(=O)C12CCN(C(=O)Cc1cccc(F)c1)CC2 (configuration not stated)	-23%
O=C(NCCc1ccccc1)N(C1CCOCC1)C1CCN(Cc2ccsc2)CC1	-15%
COCCOCC(=O)N1CC(Oc2ccccc2-c2nc(C3CC3)no2)C1	-10%
COc1cc2c(cc1OC)C(COc1ccc3c(C)cc(=O)oc3c1)N(C(=O)c1ccc(C)c(C)c1)CC2 (configuration not stated)	5µM*
CN(Cc1cc(C2CC2)n[nH]1)c1nccc(-c2cccnc2)n1	-25%
CCCc1nc(C(=O)N(C)Cc2cnn(-c3ccccc3C)c2)cs1	2%
COCCNC(=O)c1ccc2c(c1)N(Cc1cc(C)ccc1C)C(=O)c1ccccc1S2(=O)=O	-25%
Cc1ccc(CN2CCCN(S(C)(=O)=O)C(c3ccccc3)CC(=O)NCC2)o1 (configuration not stated)	i
SMILES	Pf Dd2 inh
CC(C)(C)OC(=O)N1CC(Nc2ccc(O)cc2)C1	11µM*
N#Cc1cccc(CN2CCC(c3nc4ccc(F)cc4c(=O)[nH]3)CC2)c1	2%
COCCCn1c(C)cc(C(=O)N2CC(COC)C3(CCNCC3)C2)c1C (configuration not stated)	34%
COCCn1nnnc1C1CC2(CCOCC2)C(=O)N1Cc1cccc(F)c1 (configuration not stated)	35%
COc1ccc(NC(=O)N(C)Cc2cccc(C(F)(F)F)c2)cc1	-12%[44.1 µM]
CCOC(=O)C1=C(C)N=C2SC=C(CC(=O)NC3CC3)N2C1c1ccccc1C (configuration not stated)	-2%
O=C(CC1CCOCC1)NCCc1ccccn1	51%
COc1ccc(C(=O)N2CCCC(c3nc(-c4cccnc4)no3)CCNC(=O)CC2)c(OC)n1 (configuration not stated)	i
CCn1c(CN2CCCCC2)nc2cc(NC(=O)COc3ccc(C(C)(C)C)cc3)ccc21	8.9µM*
CC(C)CNC(=O)c1ccc2c(c1)NC(C)(COCC1CC1)CO2 (configuration not stated)	i
COc1ccc(CN2CCc3oc(C)c(C(=O)N4CCN(C(C)=O)CC4)c3C2)cc1	-13%
O=C(N[C@@H]1CN(Cc2cc(F)cc(F)c2)C[C@H]1CO)c1ccccc1	10µM*
CCOc1ccc2c(c1)NC(c1ccc(OCC)c(OCC)c1)=NC(c1ccc(F)cc1)=N2	13µM*
Cc1ccc(-c2nc(C(=O)NC(C)c3ccc(F)cc3)no2)cc1 (configuration not stated)	31%
CCC(=O)N1CCC(Oc2ncccc2C(=O)N(C)C)C1 (configuration not stated)	38%
CN1CCC(N2CCN(S(=O)(=O)c3cccs3)CC2)C1=O (configuration not stated)	16%
O=C(c1cccs1)N1CC[C@H](c2nnc(-c3ccc(Cl)cc3)o2)C1	-15%[44.1 µM]
COc1ccccc1-c1ccnc(N[C@H]2CO[C@H]3[C@@H]2OC[C@@H]3NC(=O)NC2CCCCC2)n1	-15%
